Results filed as inconclusive are left out. A number with no mark means an inactive call. Activity calls are given as the source filed them. Calls come from the whole dose curve; as a rule, active = well fitted inhibition curve with a large enough effect in the repeat runs; inconclusive = weak or mixed curves; inactive = no such curve, though single readings can be large or run the other way.
% is set by controls: 0 for no effect and ±100 for the full control effect; potency is the fitted concentration of half-maximal effect.

Chain of Cytochrome P450 2C9 (Homo sapiens) (P11712 whole entry, looked up): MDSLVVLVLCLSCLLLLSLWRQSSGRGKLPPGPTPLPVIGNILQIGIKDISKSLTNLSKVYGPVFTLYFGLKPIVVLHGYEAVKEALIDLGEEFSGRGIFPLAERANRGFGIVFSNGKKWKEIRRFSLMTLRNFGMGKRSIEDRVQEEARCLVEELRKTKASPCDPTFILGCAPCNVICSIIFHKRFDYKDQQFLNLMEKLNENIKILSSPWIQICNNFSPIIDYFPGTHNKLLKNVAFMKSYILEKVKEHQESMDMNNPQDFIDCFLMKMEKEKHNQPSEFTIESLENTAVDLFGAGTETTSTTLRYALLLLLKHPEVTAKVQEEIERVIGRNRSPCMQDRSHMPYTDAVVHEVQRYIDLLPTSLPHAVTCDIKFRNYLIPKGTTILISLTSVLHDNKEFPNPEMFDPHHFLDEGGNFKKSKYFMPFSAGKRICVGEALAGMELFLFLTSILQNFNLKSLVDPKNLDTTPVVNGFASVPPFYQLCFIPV

The target in the test is Cytochrome P450 2C9 (Homo sapiens) (UniProt P11712). The experiment in a line: Cytochrome P450 Family 2 Subfamily C Member 9 (CYP2C9) small molecule antagonists: luciferase reporter qHTS assay (AID 1671198). Note: nearly all actives have a fitted effect of over 50% in size. The note with it: P450-Glo CYP2C9 enzyme assay, luciferin luminescence; series mostly up to 115 µM; activity change, negative = inhibition: at the top concentration. The source says:
U.S. Tox21 Program National Center for Advancing Translational Sciences [NCATS] U.S. Environmental Protection Agency [EPA] National Institutes of Environmental Health Sciences [NIEHS] National Toxicology Program [NTP] U.S. Food and Drug Administration [FDA] Tox21 Assay Overview: Cytochrome P450 (CYP) enzymes are membrane-bound hemeproteins that play a key role in metabolism of drugs and xenobiotics. Evaluation of the effect of chemicals on CYP isozymes is useful to minimize the adverse drug reactions and toxicities in drug development process. Tox21 chemicals were tested for their effect on CYP enzyme activities by using P450-Glo (TM) screening systems (Promega Corporation, Madison, WI). These systems provide a luminescent method containing proluciferin substrates and are converted to luciferin products by CYP isozymes. The luciferin products formed are detected with a luciferin detection reagent, and the amount of light produced is proportional to CYP activity. P450-Glo (TM) CYP2C9 screening system (Catalog. No. V9790) was used to detect the compounds that interfere in CYP2C9 activity.
Tox21 Assay Protocol Summary: Two ul of enzyme-substrate mix was dispensed into medium binding white/solid 1536-well plates (Greiner Bio-One North America Inc., Monroe, NC) using a BioRaptr Flying Reagent Dispenser (FRD, Beckman Coulter, Brea, CA). […] The assay plates were incubated at room temperature for 10 min. Then 2 ul of NADPH regeneration solution was added to each well of the assay plates using an FRD and incubated at 37C for 1 h. The reaction was stopped by adding 4 ul of detection reagent using an FRD and after 20 min incubation at room temperature the luminescence signal was measured using a ViewLux plate reader (Perkin Elmer, Shelton, CT). Data were expressed as relative luminescence units.
For the molecule `COC(OC)C(C)c1ccccc1` (stereo not given), the “activity change, negative = inhibition” value was -13.4%.
Consider `O=C(O)CCNC(=O)c1ccccc1`, for which the “activity change, negative = inhibition” value was 6.05% [at 53 µM].
The same measure, in the same setting: the same measure for `CC(C)C(=O)c1ccccc1`: -14.7%; for `CCC1Nc2cc(Cl)c(S(N)(=O)=O)cc2S(=O)(=O)N1` (stereo not given): 28.9% [at 53 µM].
Same read-out and setting: the same measure for `CCC1COC(=O)O1` (stereo not given): -8.52%.
Still for that read-out and setting: the same measure for `CC(=O)Nc1ccc(C)cc1`: -8.1%.
Turning to `NC(=O)NC(=O)Cc1ccccc1`, the “activity change, negative = inhibition” value was 10.9% [at 53 µM].
For `C=C[C@@H](C)CCC=C(C)C`, the “activity change, negative = inhibition” value was -12.6%.
Same read-out and setting: the same measure for `COCC(=O)Nc1c(I)c(C(=O)NCC(O)CO)c(I)c(C(=O)N(C)CC(O)CO)c1I` (stereo not given): 2.53% [at 53 µM]; for `COC(/C=C(\C)CCC=C(C)C)OC`: 6.22%.
Consider `Cc1nc(C)nc(N2C[C@@H](C)N(c3ccnc([C@@H](C)O)n3)[C@@H](C)C2)n1`, for which the “activity change, negative = inhibition” value is -2.32% [at 53 µM].
Take `CCCOC(=O)CCCCC(=O)OCCC`: the Potency was 20 µM (active).
The same measure, in the same setting: the same measure for `COc1cc(C=O)ccc1OC(=O)C(C)C`: 35.6 µM (active).
With `Cc1ccccc1N1CCN(CCc2nnc3n2CCCC3)CC1`, the “activity change, negative = inhibition” value is -0.475% [at 53 µM].
The same measure, in the same setting: the same measure for `COc1cc2c3cc1Oc1cc(ccc1O)C[C@@H]1c4c(cc(OC)c(O)c4Oc4ccc(cc4)C[C@@H]3N(C)CC2)CC[N+]1(C)C`: 7.5% [at 53 µM].
For `O=C(O)C(=O)Nc1cccc(-c2nn[nH]n2)c1`, the “activity change, negative = inhibition” value is 0.0416% [at 53 µM].
As for `C[Si]1(C)N[Si](C)(C)N[Si](C)(C)N1`, the Potency was 63.3 µM (active).
As to `CC(C)CCC(=O)CCC(C)C`, the “activity change, negative = inhibition” value is -15%.
On the same count and under the same terms, the same measure for `CCC(CO)CO`: -9.93%.
Same read-out and setting: the same measure for `CCCCC(CC)C(=O)OC(C)C` (stereo not given): -0.418%; for `CCCCCCCCOC(C)=O`: -4.57%; for `C1=C\CC/C=C\CC/1`: -2.64%.
In the case of `O=C(CN1CCN(Cc2ccc3c(c2)OCO3)CC1)N1c2ccccc2Sc2ccccc21`, the Potency was 15.5 µM (active).
`COc1cc2c(Nc3ccc(Br)cc3F)ncnc2cc1OCC1CCN(C)CC1`: the “activity change, negative = inhibition” value is 3.83% [at 53 µM].
The same measure, in the same setting: the same measure for `CC(=O)/C=C/c1ccco1`: 2.23%.
Still for that read-out and setting: for `O=S1(=O)CCCC1` the value was 1.37%.
The same measure, in the same setting: for `CCOC(=O)C(=O)c1csc(NC=O)n1` the value was -2.65% [at 53 µM]; for `NC(=O)C1(N2CCCCC2)CCN(CCCC(=O)c2ccc(F)cc2)CC1`, 9.73% [at 53 µM].
Regarding `CCOC(=O)C(C)(C)C`, the “activity change, negative = inhibition” value was -14.2%.
Same read-out and setting: the same measure for `CCCOCCOCCOCCO`: -9.02%; for `C[C@H](CCC(=O)O)[C@H]1CC[C@H]2[C@@H]3[C@H](O)C[C@@H]4C[C@H](O)CC[C@]4(C)[C@H]3C[C@H](O)[C@]12C`: -14.5% [at 53 µM].
As for `FC(F)(F)/C(=N\OCC1OCCO1)c1ccc(Cl)cc1`, the Potency was 31.7 µM (active).
As to `CCCCCCCC[Si](OCC)(OCC)OCC`, the “activity change, negative = inhibition” value is -18.8%.
Same read-out and setting: for `CCCCCCCCCCCCC1CO1` (stereo not given) the value was -1.73%.
Consider `CC(C)COC(=O)CCCCC(=O)OCC(C)C`, for which the Potency is 22.4 µM (active).
With `CC(=O)OC(C)(C)Cc1ccccc1`, the “activity change, negative = inhibition” value was -7.07%.
Take `CC(=O)OCCCc1ccccc1`: the “activity change, negative = inhibition” value was -4.31%.
Same read-out and setting: the same measure for `CCCCCCCCCCCCCC(=O)OC`: 15.8%.
On the same count and under the same terms, for `O=c1[nH]c(=O)c2[nH]c(=O)[nH]c2[nH]1` the value was 10.1% [at 10.5 µM]; for `CCCCCCCCC(=O)OCC`, -7.14%.
